From PubChem BioAssay
The list is not random: actives were taken first. Their share in the collection is about 7.8%.
Vaccinia Venus = qHTS for Stage-Specific Inhibitors of Vaccinia Orthopoxvirus: Venus Reporter Primary qHTS. Vaccinia virus Venus reporter expression, fluorescence. 0.46% of 330,000 active. AID 720580, 2013. Potency, µM (doses to about 36.5 µM), without a hit: at the top dose activity change, negative = inhibition, usual class: inhibitors; calls by dose curve; tested in A549 cells; note: potency is the fitted concentration of half-maximal effect; nearly all actives have a fitted effect of over 30% in size
HCV inhibitor = qHTS Assay for Inhibitors of Hepatitis C Virus (HCV) | Huh7.5.1 HCVcc-Cre infection, luciferase reporter, 44 h | Potency, µM (top dose mostly 41.8 µM), inactives show at the top dose activity change, negative = inhibition, most hits filed as inhibitors | 3.4% of 340,000 active; active = well fitted inhibition curve with a large enough effect; inconclusive = small, poorly fitted or top-dose-only effect, or another doubt; inactive = no such curve, though single readings can be large or run the other way; note: potency is the fitted concentration of half-maximal effect
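Cells seeded at 1,000/well and cultured 4 h, then compounds added followed by HCVcc-Cre virus (~0.5 moi). After 44 h further culture, luciferase substrate was added, plates held 15 min at room temperature, and luminescence read for 15 sec.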
Lassa entry inh = qHTS for Inhibitors of binding or entry into cells for Lassa Virus. Lassa virus pseudotype entry inhibition, cell reporter. Potency, µM (titrated, usually from 37.9 µM), for inactives: top-dose activity change, negative = inhibition, actives largely listed as inhibitors. 1.2% of 300,000 active. AID 540256, 2011; calls by dose curve; tested in HEK293 cells; note: potency is the fitted concentration of half-maximal effect; nearly all actives have a fitted effect of over 50% in size
MARV entry inh = qHTS for inhibitors of binding or entry into cells for Marburg Virus; 1.8% of 300,000 active; Marburg virus pseudotyped entry inhibition, cell reporter; Potency, µM (titrated, usually from 37.8 µM), for inactives: top-dose activity change, negative = inhibition, usual class: inhibitors; calls by dose curve; tested in HEK293 cells; note: potency is the fitted concentration of half-maximal effect
HCMV antiviral = qHTS Assay for inhibitors of the human cytomegalovirus (HCMV); HFF cells, HCMV-luciferase reporter, 72 h; stronger effect = lower value; AID 1259415, 2018; activity change, negative = inhibition, % at 57.5 µM; 4.5% of 410,000 active; in the data active = activity change below about -60%; inconclusive = no clear call, values can overlap the other calls; inactive = above about -39%
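Screen run at 2 compound doses on HFFs infected with reporter HCMV, MOI 1 PFU/cell. Luciferase activity from cell lysates at 72 h post infection gave inhibition relative to buffer-only and Salinomycin wells.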
Vaccinia mCherry = qHTS for Stage-Specific Inhibitors of Vaccinia Orthopoxvirus: mCherry Reporter Primary qHTS; Vaccinia virus mCherry reporter infection, fluorescence; Potency, µM (highest dose often 36.5 µM), for inactives: top-dose activity change, negative = inhibition, most hits filed as inhibitors; AID 720579, 2013; 0.63% of 310,000 active; calls by dose curve; tested in A549 cells; note: potency is the fitted concentration of half-maximal effect; nearly all actives have a fitted effect of over 35% in size
* marks the source's active call; other numbers are inactive results; i = inactive; ? = inconclusive; / = not tested or not shown; [ ] = remark or other dose. % is set by controls: 0 for no effect and ±100 for the full control effect.

SMILES	Vaccinia Venus	HCV inhibitor	Lassa entry inh	MARV entry inh	HCMV antiviral	Vaccinia mCherry
CCOC(=O)c1cccc(NC(=O)CCn2cccc2)c1	-9%	-4%	8.9µM*	-26%	-8	/
COc1cccc(C(=O)c2sc(NC(C)C)nc2N)c1	7.1µM*	?	9%	?	-97*	/
O=C(N/N=C/c1ccc2c(c1)OCO2)c1ccc2c(c1)OCCO2	-28%	5%	?	?	21	?
Cc1cccc(/C=C/c2nc3ccccc3c(=O)n2Cc2ccccc2)c1	-27%	?	?	?	-83*	i
Cc1[nH]c2ccccc2c1C1(O)C(=O)N(Cc2ccccc2)c2ccc(Br)cc21 (centres undefined)	-5%	/	?	?	-102*	1%
O=C1[C@H]2[C@H]3[C@H](O)[C@H](O)C/C(=N\OC[C@@H](O)COCc4ccco4)[C@H]3CC[C@H]2C(=O)N1C1CCCCC1	/	/	/	-22%[14.2 µM]	/	/
CCN(CC)S(=O)(=O)c1cccc(C(=O)/C=C2/N(C)c3ccccc3C2(C)C)c1	-20%	10µM*	?	?	?	-14%
Cc1nnnn1/C(=C\c1ccccc1)C(=O)OCC(=O)NC1CCCCC1	?	34%	?	11µM*	8	?
C=CCn1c(C)cc(C(=O)COC(=O)c2ccc3c(c2)NC(=O)CS3)c1C	-5%	?	?	11µM*	?	i
CC(C)N(Cc1ccccc1)C(=O)CN1C(=O)COc2ccc(S(=O)(=O)N3CCCCCC3)cc21	-18%	?	-27%[46.1 µM]	-21%[46.1 µM]	-81*	-3%
CCOc1ccccc1CNC(=O)CCC(=O)N1CCSc2ccccc21	-14%	/	-3%[46.1 µM]	/	-75*	-11%
COC(=O)C(C(=O)OC)[C@H]1c2ccccc2[C@@H]2C(=C[C@@H](C)[C@H]3C(=O)N(c4ccccc4)C(=O)[C@H]32)N1C(=O)OC	/	/	/	25%[14.2 µM]	/	/
O=C(CN(Cc1ccco1)Cc1ccco1)Nc1cc(S(=O)(=O)N2CCCCC2)ccc1Cl	/	10µM*	/	/	-83*	/
Cc1ccc(C(=O)NNC(=O)c2cccc(S(=O)(=O)N3CCOCC3)c2)cc1	/	15%	/	/	2	/
Cc1cccc(C)c1-n1nnnc1C(c1cc2ccccc2o1)N1CCC(n2c(=O)[nH]c3ccccc32)CC1 (centres undefined)	?	/	/	/	-67*	?
O=C(Nc1ccc2nc3n(c(=O)c2c1)CCCC3)c1cccc([N+](=O)[O-])c1	-26%	?	12%	6%	-22	-10%
Cc1ccc(C)c(N2CCN(S(=O)(=O)c3ccc(C(=O)N(C)C)s3)CC2)c1	-9%	/	?	/	?	-13%
O=C(Nc1ccc(N2CCOCC2)cc1)c1ccc(Cl)c(S(=O)(=O)N2CCCC2)c1	/	6.3µM*	/	/	?	/
Cc1cccc(C)c1OCC(=O)Nc1nc(-c2ccc(Br)cc2)ns1	-9%	/	20%[46.1 µM]	2%[46.1 µM]	53	1%
CCOC(=O)c1ccccc1NC(=O)Cn1c(=O)n(CCC(=O)NCc2ccccc2OC)c(=O)c2ccccc21	-22%	/	4%[46.1 µM]	?	-10	-24%
COc1ccc(N(CC(=O)NCCSc2ccccn2)S(=O)(=O)c2ccccc2)cc1OC	2%	7%	/	-3%[46.1 µM]	124	4%
Cn1nc(CC(=O)N2CCN(c3ccccc3)CC2)c2ccccc2c1=O	4%	8%	?	?	36	-4%
COc1ccccc1CNS(=O)(=O)c1ccc(N2CCCC2)cc1Br	-21%	11µM*	/	/	-38	-24%
CC1(C)CCC(=NNC(N)=S)CC1	?	8%	-2%	?	0	11µM*
COc1cc(NC(=O)CN2c3ccccc3S(=O)(=O)c3ccccc32)cc(OC)c1	3%	/	-18%[46.1 µM]	/	28	-5%
CCC(=O)n1nc(-c2ccccc2)nc1SCC(=O)Nc1ccc(C)cc1	/	-8%	-5%	2%	17	/
CN(C)CC(CCC(CN(C)C)C(=O)c1ccccc1)C(=O)c1ccccc1 (centres undefined)	11µM*	?	-31%	13µM*	/	?
O=C(Nc1ccc(C(=O)N2CCN(c3ccccc3F)CC2)cc1)c1nsc2ccccc12	-8%	/	?	/	-26	-4%
